Records with an inconclusive call do not appear. Calls of active or inactive are those of the source. Calls follow the shape of the dose curve; as a rule, active = well fitted curve in either direction with a large enough effect (not every such curve was filed as active); inconclusive = small, poorly fitted or top-dose-only effect, or another doubt; inactive = flat fitted curve, though single readings scatter. Bridge positions count the residues as written; N and C are the ends. Square brackets hold non-standard residues; d marks the D form. Peptide text beside a SMILES is read from it. * marks the point of attachment. Ileψ(thiazoline)Cys = CC[C@H](C)[C@H](N)C1=N[C@H](C(=O)*)CS1; d(aIle) = CC[C@H](C)[C@@H](N)C(=O)O; dOrn = NCCC[C@@H](N)C(=O)O

The test in a line: AP1 Signaling Pathway (AID 357).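 Also: ME-180 reporter cells stimulated with EGF at its EC50 level.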 As to conditions: ME-180 (cervical carcinoma) AP-1-bla reporter, EGF-induced, beta-lactamase ratio, 5 h; series mostly up to 17.2 µM. In outline: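 Beta-lactamase reporter under AP-1 response element, ME-180 background. Stimulus: EC50 EGF. Compound exposure 5 h, 37 °C. Detection: CCF4, 2.5 h RT, 460/530 nm. Values: AC50 from titration.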
With `CC1(C)[C@@H](OC(=O)CCC(=O)O)CC[C@@]2(C)[C@H]1CC[C@@]1(C)[C@H]2C(=O)C=C2[C@H]3C[C@](C)(C(=O)O)CC[C@]3(C)CC[C@@]21C`, the outcome was inactive.

Consider `CCOC(=O)O[C@@H](C)OC(=O)[C@@H]1N2C(=O)[C@@H](NC(=O)[C@@H](N)c3ccccc3)[C@H]2SC1(C)C`, for which the result was inactive.

Regarding `C#C[C@@]1(OC(C)=O)CC[C@@H]2[C@@H]3CCC4=C[C@@H](OC(C)=O)CC[C@H]4[C@H]3CC[C@]21C`, the outcome was inactive.

On to `CC#C[C@@]1(O)CC[C@H]2[C@@H]3CCC4=CC(=O)CCC4=C3[C@H](c3ccc(N(C)C)cc3)C[C@]21C`, for which the result was inactive. Consider `Cc1ccsc1/C=C\C1=NCCCN1C`, for which the outcome was inactive. As for `Cc1cccc(CN2CCN([C@@H](c3ccccc3)c3ccc(Cl)cc3)CC2)c1`, the result was inactive. The same measure for `C[C@@H]1[C@H]2CC[C@@H]3[C@@H]4CC=C5C[C@@H](N(C)C)CC[C@]5(C)[C@@H]4CC[C@@]32CN1C`: “inactive”. With `COc1ccc(CNc2ncncc2-c2ccccc2CN(C)C)c(OC)c1`, the result was inactive. Consider `Nc1nc(=S)c2ncn([C@H]3O[C@@H](CO)[C@@H](O)[C@@H]3O)c2[nH]1`, for which the result was inactive.

With `C#C[C@]1(O)CC[C@@H]2[C@H]3CCC4=CCCC[C@@H]4[C@@H]3CC[C@@]21C`, the result was inactive. On to `O=C(c1cc(C(F)(F)F)cc(C(F)(F)F)c1)N1CCC[C@@]2(CCN(c3ccccn3)C2)C1`, for which the outcome was inactive. `CC[C@H](C)[C@H](N)C1=N[C@H](C(=O)N[C@@H](CC(C)C)C(=O)N[C@@H](CCC(=O)O)C(=O)N[C@@H](C(=O)N[C@H]2CCCCNC(=O)[C@@H](CC(N)=O)NC(=O)[C@@H](CC(=O)O)NC(=O)[C@@H](Cc3cnc[nH]3)NC(=O)[C@@H](Cc3ccccc3)NC(=O)[C@@H]([C@@H](C)CC)NC(=O)[C@@H](CCCN)NC2=O)[C@@H](C)CC)CS1` ({Ileψ(thiazoline)Cys}-LE[d(aIle)]K[dOrn][d(aIle)][dF][dH][dD][dN]; lactam 4-C): the result was inactive.

Source of the values: PubChem BioAssay (NCATS).
